Assay in all cases: NCI-60 one-dose screen, 48 h (100 = growth as untreated, 0 = no growth, -100 = all killed)
One test relates to T-47D breast. The settings on record: 10 µM unless noted.
The next test concerns BT-549 breast. The conditions noted are these: 10 µM unless noted.
The subject of the next test is MDA-MB-435 melanoma. The conditions noted are these: 10 µM unless noted.
The subject of the next test is SW-620 colon. The settings on record: 10 µM unless noted.
The subject of another test is MCF7 breast. The settings on record: 10 µM.
Another test concerns HCT-116 colon. The settings on record: 10 µM unless noted.
Another test concerns KM12 colon. The conditions noted are these: 10 µM unless noted.
The next test deals with HCC-2998 colon. The conditions noted are these: 10 µM unless noted.

SMILES strings stand for the structures. Several values for one entry are separate records, joined by “and”; a condition that tells them apart may be missing. Equal values may be shown once. This is part of a sample that, as a whole, favours compounds with a hit. Of some 83,000 tested, about 20% had one in any assay.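 In brief: 96-well plates, 48 h treatment, single concentration, percent growth endpoint.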 Activity calls are given as the source filed them. Rule for the calls: active = growth percent below 10; inactive = the rest.

For `CN=C(N)N/N=C(\C)c1ccc2c(c1)Cc1cc(/C(C)=N/NC(N)=NC)ccc1-2`, the growth was -26% (active) with T-47D breast; 49.6% (inactive) in the test with BT-549 breast; -59.7% (active) in the test with MDA-MB-435 melanoma; -14.8% (active) in the test with SW-620 colon; -38.3% (active) with MCF7 breast; -23.5% (active) in the test on HCT-116 colon. In addition, the growth in the test with KM12 colon was -20.3% (active).

Regarding `CC(=O)C(=Cc1ccc(C=C(C(C)=O)C(C)=O)cc1)C(C)=O`, the growth was 29.1% (inactive) in the test with T-47D breast; 12.6% (inactive) with BT-549 breast; 7.62% (active) in the test with MDA-MB-435 melanoma; -11.2% (active) in the test with SW-620 colon; 1.33% (active) with MCF7 breast; -56.3% (active) in the test on HCT-116 colon. The growth with KM12 colon is -43.7% (active).

As for `N#CC1C(=O)SC2c3ccccc3C(=O)c3ccccc3C12` (stereo not given), the growth with T-47D breast is 89% (inactive); in the test on BT-549 breast, 101% (inactive); with MDA-MB-435 melanoma, 107% (inactive); in the test with SW-620 colon it was 101% (inactive); in the test on MCF7 breast, 98.9% (inactive); in the test on HCT-116 colon, 102% (inactive). Further, in the test with KM12 colon, the growth was 96.6% (inactive).

Turning to `COc1ccc(N=N/N=c2\sc3cc(OC)ccc3n2C)cc1`, the growth is 83.6% (inactive) with T-47D breast; 95.5% (inactive) with BT-549 breast; 104% (inactive) with MDA-MB-435 melanoma; 102% (inactive) with SW-620 colon; 78.9% (inactive) in the test on MCF7 breast; 95.8% (inactive) in the test with HCT-116 colon. Moreover, the growth with KM12 colon is 95% (inactive).

As for `Cc1cc2nc(CS)[nH]c2cc1C`, the growth in the test with T-47D breast was 74.3% (inactive); in the test on MDA-MB-435 melanoma, 90.9% (inactive); with SW-620 colon it was 84.7% (inactive); with MCF7 breast, 82.9% (inactive); with HCT-116 colon it was 58.1% (inactive); in the test with HCC-2998 colon, 102% (inactive). In addition, the growth in the test with KM12 colon was 88% (inactive).

On to `O=C(Nc1ccccc1)Oc1c(Cl)c(Cl)c(Cl)c(Cl)c1Cl`, for which the growth in the test with T-47D breast was 102% (inactive) and 84.5% (inactive); in the test with BT-549 breast, 98.7% (inactive) and 88.5% (inactive); in the test with MDA-MB-435 melanoma it was 109% (inactive) and 98.8% (inactive); in the test with MCF7 breast, 98.1% (inactive) and 91.5% (inactive); with HCT-116 colon, 105% (inactive) and 101% (inactive); with HCC-2998 colon, 112% (inactive) and 108% (inactive). Also, the growth in the test on KM12 colon was 100% (inactive) and 97.5% (inactive).

`O=C1C=CC(=O)N1C1c2ccccc2-c2ccccc21`: the growth in the test on T-47D breast was 73.6% (inactive); in the test on MDA-MB-435 melanoma, 110% (inactive); in the test on MCF7 breast, 85.8% (inactive); with HCT-116 colon, 97.9% (inactive); in the test on HCC-2998 colon, 114% (inactive); in the test on KM12 colon, 107% (inactive).

As to `CC1(C)CC([P+](c2ccccc2)(c2ccccc2)c2ccccc2)=NN1`, the growth was 6.55% (active) with T-47D breast; 28.2% (inactive) with MDA-MB-435 melanoma; 5.67% (active) in the test on MCF7 breast; 16.6% (inactive) in the test on HCT-116 colon; 21.7% (inactive) in the test with KM12 colon.

`CCCCCCCCCCCCCCCCOP(=O)([O-])OCC[N+](C)(C)C`: the growth with T-47D breast is 73% (inactive); with BT-549 breast, 45% (inactive); in the test with MDA-MB-435 melanoma, 68.3% (inactive); with MCF7 breast it was 68.5% (inactive); in the test with HCT-116 colon, 24.6% (inactive); in the test with KM12 colon, -90.4% (active).

Consider `CCCCCCCCCCCCCCCC[N+](C)(CCO)Cc1cnc[nH]1` (stereo not given), for which the growth is 16.5% (inactive) in the test with T-47D breast; -43.8% (active) in the test on MDA-MB-435 melanoma; -27% (active) with SW-620 colon; -18.4% (active) in the test with MCF7 breast; -51% (active) in the test with HCT-116 colon; -70.5% (active) with HCC-2998 colon. Further, the growth in the test with KM12 colon was -97.7% (active).

For `Cc1ccc2nc(C[n+]3ccc4ccccc4c3)ccc2c1`, the growth with T-47D breast is 32.2% (inactive); with BT-549 breast, 21.7% (inactive); in the test on MDA-MB-435 melanoma, 54.7% (inactive); with MCF7 breast it was 35.6% (inactive); in the test with HCT-116 colon, 53.5% (inactive); in the test with HCC-2998 colon, 71.2% (inactive). For the same molecule, in the test on KM12 colon, the growth was 56.4% (inactive).

`CCOc1ccc(-c2nc3ccc(-c4nc5ccc(N6CCN(C)CC6)cc5[nH]4)cc3[nH]2)cc1`: the growth in the test with T-47D breast is -69.4% (active); in the test on BT-549 breast, -96.6% (active); with MDA-MB-435 melanoma it was -96% (active); with MCF7 breast, -90.3% (active); in the test on HCT-116 colon it was -77.6% (active); in the test with HCC-2998 colon, -95.3% (active). Also, the growth with KM12 colon was -100% (active).

Turning to `CN(C)c1ccc(C(=C2C=CC(=[N+](C)C)C=C2)c2ccc(N(C)C)cc2)cc1` (tested in a mixture with another compound), the growth in the test with T-47D breast is -92.4% (active); in the test on MDA-MB-435 melanoma, -57.7% (active); in the test on MCF7 breast, -92.3% (active); with HCT-116 colon, -76% (active); in the test with HCC-2998 colon it was -80.3% (active); with KM12 colon, -95.3% (active).

Regarding `CC(=Nc1ccc(N(C)C)cc1)c1ccccc1`, the growth in the test on T-47D breast was 39.6% (inactive); in the test with BT-549 breast, 58.3% (inactive); with MDA-MB-435 melanoma, 54.4% (inactive); in the test on MCF7 breast it was 20.8% (inactive); in the test with HCT-116 colon it was 50% (inactive); in the test on KM12 colon, 42.6% (inactive).

For the molecule `O=C1NC(=O)/C(=C/C=C/c2ccccc2)S1`, the growth with T-47D breast is 60.7% (inactive); in the test on MDA-MB-435 melanoma, 49.6% (inactive); in the test on SW-620 colon it was 61.4% (inactive); in the test on MCF7 breast, 19.1% (inactive); in the test with HCT-116 colon, 31.7% (inactive); in the test with HCC-2998 colon, 13.2% (inactive). Moreover, in the test with KM12 colon, the growth was 38% (inactive).

Turning to `Nc1ncnc2c1ncn2C1OC(CO)C(O)C1O` (stereo not given), the growth with T-47D breast is 109% (inactive) and 9.96% (active) and 90.6% (inactive); in the test on BT-549 breast, 101% (inactive) and 47.6% (inactive) and 123% (inactive); in the test with MDA-MB-435 melanoma, 110% (inactive) and 103% (inactive) and 112% (inactive); with MCF7 breast it was 107% (inactive) and 10.7% (inactive) and 97% (inactive); in the test with HCT-116 colon, 108% (inactive) and 65% (inactive) and 90% (inactive); in the test on HCC-2998 colon, 105% (inactive) and 31.2% (inactive) and 107% (inactive). For the same molecule, in the test on KM12 colon, the growth was 116% (inactive) and 112% (inactive) and 114% (inactive).

Turning to `Cc1ccnc2c1ccc1c(C)ccnc12`, the growth with T-47D breast is 6.3% (active); with BT-549 breast, 23.2% (inactive); in the test with MDA-MB-435 melanoma, 32% (inactive); in the test on MCF7 breast, 13.9% (inactive); in the test with HCT-116 colon it was 13.7% (inactive); in the test with HCC-2998 colon it was 51.3% (inactive). Further, the growth in the test with KM12 colon was 24.2% (inactive).

In the case of `CNc1ccc2c(c1)c1ccccc1n2C`, the growth was 91.3% (inactive) in the test on T-47D breast; 106% (inactive) in the test on BT-549 breast; 115% (inactive) with MDA-MB-435 melanoma; 97.5% (inactive) in the test on MCF7 breast; 107% (inactive) in the test with HCT-116 colon; 99.4% (inactive) in the test with HCC-2998 colon. The growth with KM12 colon is 104% (inactive).

Source of the values: PubChem BioAssay (NCI).
